# Experimental data published in PubChem BioAssay AID463173 (ICCB-Longwood Screening Facility, Harvard Medical School, 2010).
# Hit rate of the full screen: of about 52,000 compounds, about 4,300 (8.3%) were called active. Many of the other results were omitted from the sample, so actives are more common in it than they were. Values without a mark were called inactive. No stated cut-off is given here; in the data, active means survival mostly below about 52% (no sharp cut-off); inactive means mostly above about 56%.
# System: DeltatarO mutant
# Experiment: S. aureus survival, RN4220 and DeltatarO strains – OD600, teichoic acid synthesis inhibitors, primary screen (AID 463173)
# Details: S. aureus RN4220 wild type/DeltatarO growth, OD600, 18 h, active compounds read low, screened at 18.75 µg/mL (by protocol)
row,SMILES,survival
1,CC(=O)Nc1ccc(S(=O)(=O)NCc2ccc3c(c2)CCN3C(C)=O)cc1,89%
2,CCOC(=O)c1c(-c2ccccc2)csc1NC(=O)c1cc(-c2ccc(F)cc2)on1,66%
3,CCCCN1C(=O)c2[nH]nc(-c3ccccc3O)c2C1c1ccc(C(C)(C)C)cc1 (stereo not drawn),88%
4,CCC(C(=O)Nc1cccc(-c2nc3cccnc3s2)c1C)c1ccccc1 (stereo not drawn),92%
5,CCCCNc1ccc(-c2nc(-c3ccccc3)no2)cc1[N+](=O)[O-],72%
6,S=C(NCCCN1CCOCC1)N1CCN(c2ccccc2)CC1,84%
7,CCc1ccc(NC(=O)Cn2c(=O)c(-c3ccccc3NC(C)=O)nc3ccccc32)cc1,44% (active)
8,CCC(=O)Oc1ccc(/C=C(\C#N)c2nc3ccccc3[nH]2)cc1OC,47%
9,CN1CCN(C(=O)C2CCN(S(C)(=O)=O)CC2)CC1,83%
10,CC(=O)c1cc(-c2ccc(F)cc2)n(CCC(=O)NCc2ccccc2C)c1C,81%
11,COc1ccc(C2=C(C(C)=O)Sc3nnc(-c4ccccc4)n3N2C(C)=O)cc1,87%
12,CCCCN1C(=O)c2[nH]nc(-c3ccccc3O)c2C1c1cccc(OCc2ccccc2)c1 (stereo not drawn),18% (active)
13,N#Cc1c(C(F)(F)F)cc(-c2ccc(F)cc2)nc1SCC(=O)Nc1ccccc1,72%
14,Cc1ccc(C(C)C)c(OCC(=O)Nc2cc(-c3nc4ccccc4[nH]3)ccc2C)c1,71%
15,COCc1cc(C)nc2c1C(=O)NC(c1ccc(NC(C)=O)cc1)N2Cc1ccccc1 (stereo not drawn),74%
16,CCc1ccc(CNC(=O)Cc2ccc(NC(=O)N3CCSc4ncccc43)cc2)cc1,94%
17,CCOC(=O)c1[nH]cnc1C(=O)Nc1ccc(F)cc1,64%
18,CCOC(=O)c1ccc(NC(=O)c2c(NCc3sccc3C)sc3c2CCCCC3)cc1,78%
19,CCS(=O)(=O)c1ncc(N(Cc2cccc(F)c2)Cc2ccco2)c(C(=O)Nc2ccccc2Cl)n1,64%
20,COc1ccc(-c2csc(N(CC(C)C)C(=O)c3cccs3)n2)cc1,76%
21,CCCNC(=O)c1ccc(-n2c(-c3ccccc3)cc3c2CCCCC3)cc1,103%

row,SMILES,survival
1,Cc1cc2c(cc3c(SCC(=O)Nc4ccc(Cl)cc4F)nncn32)o1,36% (active)
2,CCCc1nn2c(=O)cc(COC(=O)c3ccc(NC(=O)c4cccs4)cc3)nc2s1,69%
3,CCOC(=O)c1ccc(NC(=O)CC2C(=O)OCCN2CC)cc1 (stereo not drawn),61%
4,O=C(NCc1ccccc1F)C(=O)NCC(c1ccco1)S(=O)(=O)c1cccs1 (stereo not drawn),25% (active)
5,CCCCNC(=O)Cn1cnc2sc(C)c(S(=O)(=O)N3CCN(c4ccccc4OC)CC3)c2c1=O,86%
6,CC(C)C[C@H](N)c1nnc(SCc2ccc(Cl)cc2Cl)o1,38% (active)
7,O=C(Cn1c(C(=O)N2CCOCC2)cc2sccc21)c1ccccc1,99%
8,Cn1nc(-c2ccc(N3CCCCC3)c(NC(=O)c3ccc(Cl)cc3)c2)c2ccccc2c1=O,66%
9,CCc1cc2c(cc3c(=O)n(CC(=O)N4CCC(C)CC4)nc(CC)n32)s1,41% (active)
10,O=C(Cc1ccc(NC(=O)N2CCCCc3ccccc32)cc1)Nc1ccccc1Br,73%
11,CCN(CC)C(=O)C1CCN(C(=O)c2cnn(-c3ccccc3)c2-n2cccc2)CC1,83%
12,CCOc1ccc(NC(=O)CSc2ncc3c(n2)-c2cc(Cl)ccc2N(C)S3(=O)=O)cc1,0% (active)
13,S=c1nc(Cc2cccs2)[nH]c2ccccc12,100%
14,Cc1ccc(NC(=O)C(=O)NCC2(c3ccccc3)CCCC2)cc1Cl,97%
15,CCc1ccc(NC(=O)C(CC)n2c(=O)c(-c3ccccc3NC(C)=O)nc3ccccc32)cc1 (stereo not drawn),65%
16,Cc1ccccc1Nc1c(-c2ccc(Br)o2)nc2ccc(Cl)cn12,37% (active)
17,COc1ccc(-n2ccnc(NCc3ccc(C)cc3)c2=O)cc1OC,94%
18,CC(C)Cn1cc(NC(=O)NCc2ccccc2)c2ccccc2c1=O,74%
19,O=C(NC1CC(=O)N(c2ccc(Cl)cc2)C1)c1cccs1 (stereo not drawn),71%
20,Cc1ccc2oc(C(=O)N(Cc3cccc(F)c3)C3CCS(=O)(=O)C3)c(C)c2c1 (stereo not drawn),76%
21,CCOc1ccc(-n2c(-c3ccc(C)cc3)nc3c(cnn3-c3ccccc3)c2=O)cc1,42% (active)

row,SMILES,survival
1,CC(C)OC(=O)c1ccc(Cn2nnc3sc4c(c3c2=O)CCCC4)cc1,20% (active)
2,CC(C)c1ccc(S(=O)(=O)NCc2nc3cccnc3n2Cc2ccc(F)cc2)cc1,88%
3,COc1ccccc1N1CCN(C(=O)c2cc(-c3ccc(F)cc3)on2)CC1,46%
4,Cc1ccc(Cl)cc1N1CCN(C(=O)c2ccc3c(Cl)c4c(nc3c2)CCCC4)CC1,31% (active)
5,Cc1cc(Cl)c2cccc(Br)c2n1,110%
6,CCOCCc1nn2c(=O)cc(COC(=O)COc3ccc(C)c(C)c3)nc2s1,89%
7,Cc1cc(C)c(NC(=O)CN(C)S(=O)(=O)c2ccc3c(c2)c(=O)n(C)c(=O)n3C)c(C)c1,81%
8,CCOC(=O)CSc1nc2sc3c(c2c(=O)n1-c1ccccc1)CCC(C(C)(C)C)C3 (stereo not drawn),58%
9,Cc1ccc(-c2nc(CCNC(=O)C(=O)Nc3ccc(C)cc3C)cs2)cc1,66%
10,COc1ccc(CNC(=O)CCNS(=O)(=O)c2ccc3c(c2)CCCC(=O)N3)cc1,119%
11,CCC(C(=O)N(C)Cc1ccccc1)n1nc(C)c2sc3ccccc3c2c1=O (stereo not drawn),66%
12,COC(=O)c1sccc1S(=O)(=O)N(CC(=O)Nc1ccc(C)c(F)c1)c1ccc(C)c(C)c1,17% (active)
13,CCOc1ccccc1C(=O)N1CCC(c2nc3ccccc3o2)CC1,80%
14,CC(=O)N1CCCC1c1nc2ccccc2n1Cc1ccccc1C (stereo not drawn),69%
15,CCOc1ccc(NC(=O)C(=O)NCCc2csc3nc(-c4ccccc4F)nn23)cc1,-1% (active)
16,CC(C)(C)OC(=O)N1CC2C(C1)C2NC(=O)c1nsc(Cl)c1Cl (stereo not drawn),82%
17,COc1ccc(C(=O)N/N=C2/SCC(=O)N2C)c(OC)c1,69%
18,Cc1cccc(-c2nc(CCNC(=O)Cc3ccc(F)cc3)cs2)c1,55%
19,COc1ccc(CCNC(=O)NCc2noc3ccccc23)c(OC)c1,62%
20,CCC1Oc2ccccc2N(CC(=O)NCCc2ccc(OC)c(OC)c2)C1=O (stereo not drawn),115%
21,Cc1cccc(CSc2ncccc2C(=O)O)c1,47% (active)
